High-throughput results deposited in PubChem by National Center for Advancing Translational Sciences (NCATS).
Compounds with a hit are over-represented: about 2.8% of the library has one in this group of screens.
ATXN2 expr inh: inhibitors of ATXN2 expression; Potency, µM (doses to about 57 µM), for inactives: at the highest dose activity change, negative = inhibition, most hits filed as inhibitors; HEK-293 ATXN2-luciferase reporter, luminescence, 24 h; hit rate 0.72% among 360,000; also: potency is read from the fitted curve at half-maximal effect; % is scaled to controls: 0 for no effect and ±100 for the full control effect; nearly all actives have a fitted effect of over 55% in size
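qHTS (up to 57 uM final) was run with 24 h compound exposure of reporter cells at 37 °C. Each well was multiplexed: SteadyGlo luminescence measured ATXN2-luciferase expression after a fluorogenic Gly-Phe-AFC viability readout (25 uM final).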
TGFb inhibitor: inhibitors of TGF-b signaling; HepG2 CAGA-GFP TGF-b/SMAD3 reporter, GFP fluorescence, 18 h; TGF-beta stimulated, 500 pg/mL final; Potency, µM (top dose mostly 46.1 µM), for inactives: at the top dose activity, negative = inhibition, hits mostly inhibitors; hit rate 1.2% among 410,000; also: potency is read from the fitted curve at half-maximal effect; % is scaled to controls: 0 for no effect and ±100 for the full control effect; nearly all actives have a fitted effect of over 65% in size
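Read-out: total well GFP (ex488/em500-530) summed from mean per-cell fluorescence. Cells: HEPG2 CAGA-GFP, 1% FBS DMEM, 18 h at 37 degrees C with 500 pg/mL final TGF-beta. Unstimulated wells served as the full-inhibition control; stimulated DMSO wells = 0%.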
HepG2 tox-1: kills HepG2 cells in TGF-b inhibitor counter-screen; HepG2 CAGA-GFP viability, ATP luminescence, 18 h; Potency, µM (series often up to 46.1 µM), for inactives: at the top dose activity change, negative = cytotoxicity, hits mostly cytotoxic; hit rate 0.76% among 410,000; AID 588856; also: potency is read from the fitted curve at half-maximal effect
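HepG2 CAGA-GFP cells (1000/well, DMEM with 1% FBS) received compound, then TGF-beta at 500 pg/mL final, and were incubated 18 hours at 37 degrees C. Viability was read by CellTiter-Glo luminescence. Media-only wells were set as complete cell-killing and DMSO as no toxicity.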
Six1-Eya2 blk: inhibitors of human Six1/Eya2 interaction; hit rate 0.56% among 360,000; Q15475+O00167; AlphaScreen GST-Six1/His-Eya2 binding, biochemical; hits give low values; AID 651725; activity change, % (test concentration not listed); in the data active = activity change below about -65%; inconclusive = mostly about -30% to -63%; also: % is scaled to controls: 0 for no effect and ±100 for the full control effect
Target sequence (O00167 whole entry, looked up): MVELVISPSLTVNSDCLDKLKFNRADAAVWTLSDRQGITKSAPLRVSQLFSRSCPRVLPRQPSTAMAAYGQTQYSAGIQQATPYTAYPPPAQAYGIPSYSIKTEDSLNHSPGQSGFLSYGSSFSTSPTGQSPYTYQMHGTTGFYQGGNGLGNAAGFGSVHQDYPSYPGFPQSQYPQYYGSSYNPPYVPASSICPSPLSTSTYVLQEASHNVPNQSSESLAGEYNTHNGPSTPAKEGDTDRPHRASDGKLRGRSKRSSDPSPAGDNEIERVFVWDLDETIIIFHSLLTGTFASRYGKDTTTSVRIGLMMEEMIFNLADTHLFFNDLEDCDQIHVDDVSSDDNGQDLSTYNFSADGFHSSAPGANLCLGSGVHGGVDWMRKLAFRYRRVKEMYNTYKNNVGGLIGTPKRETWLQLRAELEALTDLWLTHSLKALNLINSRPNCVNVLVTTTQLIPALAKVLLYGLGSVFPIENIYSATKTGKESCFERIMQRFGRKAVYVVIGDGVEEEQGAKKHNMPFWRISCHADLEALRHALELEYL
Target sequence (Q15475 whole entry, looked up): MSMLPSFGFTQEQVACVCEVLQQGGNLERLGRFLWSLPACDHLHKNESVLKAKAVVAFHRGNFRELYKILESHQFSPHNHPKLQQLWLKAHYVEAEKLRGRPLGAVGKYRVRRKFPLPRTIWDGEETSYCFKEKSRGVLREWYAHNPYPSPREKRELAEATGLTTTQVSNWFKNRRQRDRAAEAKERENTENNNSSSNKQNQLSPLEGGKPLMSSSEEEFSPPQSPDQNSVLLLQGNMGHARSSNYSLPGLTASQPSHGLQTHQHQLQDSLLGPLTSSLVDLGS
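AlphaScreen with GST-Six1 and His-Eya2 (5X mix: 250 nM and 500 nM), glutathione donor and nickel acceptor beads; buffer 50 mM Tris pH 8.0, 300 mM NaCl, 1 mM TCEP; 1 h at 37 C in the dark.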
CtBP-E1A inh: blocks the CtBP interaction with E1A. AlphaScreen GST-E1A/His-CtBP binding, 1536-well; hits give low values. activity change, % (no concentration beside the values). hit rate 0.49% among 340,000; in the data active = activity change below about -65%; inconclusive = mostly about -30% to -63%; also: % is scaled to controls: 0 for no effect and ±100 for the full control effect
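Protein mix (5X: 125 nM each GST-E1A, His-CtBP) was incubated with pinned compound 2 h at 37 deg C in dark, in 50 mM Tris pH 8.0 buffer with 300 mM NaCl. Glutathione donor and nickel acceptor beads followed; AlphaScreen signal read after 1 h.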
S2 tox: cell viability loss in ATXN counter-screen. S2 cells (HEK-293 line with an ATXN2-luciferase reporter) viability, CellTiter-Fluor protease fluorescence, 24 h. Potency, µM (highest dose often 56.7 µM), usual class: cytotoxic. hit rate 0.49% among 400,000; also: potency is read from the fitted curve at half-maximal effect; nearly all actives have a fitted effect of over 40% in size
TGFb confirm: confirmation of TGF-b signaling inhibitors in HepG2 reporter cells | HepG2 CAGA-GFP TGF-b reporter, GFP fluorescence, 18 h; cells stimulated with TGF-beta, 500 pg/mL | hit rate 63% among 1,600 | shares compounds with TGFb inhibitor | Potency, µM (top dose mostly 46.1 µM), without a hit: at the top dose activity, negative = inhibition, most hits filed as inhibitors | AID 720534; also: potency is read from the fitted curve at half-maximal effect; % is scaled to controls: 0 for no effect and ±100 for the full control effect; nearly all actives have a fitted effect of over 65% in size
HepG2 tox-2: toxic to HepG2 cells in TGF-b counterscreen; Potency, µM (top dose mostly 46.1 µM), without a hit: top-dose activity, negative = cytotoxicity, hits mostly inhibitors; hit rate 27% among 1,600; shares compounds with TGFb inhibitor; HepG2 CAGA-GFP viability, ATP luminescence, 18 h; cells stimulated with TGF-beta, 500 pg/mL; also: potency is read from the fitted curve at half-maximal effect; % is scaled to controls: 0 for no effect and ±100 for the full control effect; nearly all actives have a fitted effect of over 70% in size
TGFb CCL64 inh: orthogonal confirmation of TGF-b inhibitors in CCL64 cells; CCL64 CAGA-GFP reporter, TGF-b stimulated, GFP fluorescence, 18 h; hit rate 41% among 1,600; Potency, µM (top dose mostly 46.1 µM), inactives show top-dose activity, negative = inhibition, actives largely listed as inhibitors; shares compounds with TGFb inhibitor; also: potency is read from the fitted curve at half-maximal effect; nearly all actives have a fitted effect of over 65% in size
COP TGFb inh: blocks TGF-b signaling in HepG2 COP reporter. shares compounds with TGFb inhibitor. HepG2 COP-GFP TGF-b reporter, GFP fluorescence, 18 h; cells stimulated by added recombinant TGF-beta. Potency, µM (series often up to 46.1 µM), for inactives: top-dose activity, negative = inhibition, actives largely listed as inhibitors. hit rate 3% among 1,600; also: potency is read from the fitted curve at half-maximal effect; nearly all actives have a fitted effect of over 70% in size
Starred values were filed as active, the others as inactive; i = inactive; u = inconclusive; x = not tested or not shown. Unless noted, calls follow the shape of the dose curve; as a rule, active = well fitted curve in the direction sought with a large enough effect; inconclusive = small, poorly fitted or top-dose-only effect, or another doubt; inactive = no such curve, though single readings can be large; an effect the other way counts as inactive or inconclusive.

SMILES	ATXN2 expr inh	TGFb inhibitor	HepG2 tox-1	Six1-Eya2 blk	CtBP-E1A inh	S2 tox	others
C=CC[N+]1([C@H]2C[C@H]3[C@@H]4CC[C@H]5C[C@H](OC(C)=O)[C@@H](N6CCCCC6)C[C@]5(C)[C@H]4CC[C@]3(C)[C@H]2OC(=O)CC)CCCCC1	1%	x	x	x	x	u
Cc1nc2[nH]c(=S)[nH]c(=O)c2nc1C	6%	1%	-22%	-12	-2	i
Cc1c(C(=O)N2CCCC2)sc2ncnc(NCCc3ccccn3)c12	x	x	x	x	x	i
CCCOc1ccc(C(=O)CCN2CCN(C(=O)OCC)CC2)cc1	u	16µM*	-45%	-18	-10	u	TGFb confirm=8.2µM*;HepG2 tox-2=21µM*;TGFb CCL64 inh=18µM*;COP TGFb inh=23µM*
C=CCNC(=S)N/N=C(\C)c1ccccn1	-91%	2.8µM*	-26%	-89*	-97*	x	TGFb confirm=10µM*;HepG2 tox-2=u;TGFb CCL64 inh=1.3µM*;COP TGFb inh=-4%
Cc1ccc(S(=O)(=O)CCC(=O)Nc2cc(C)on2)cc1	x	-8%	1%	2	3	i
Cc1ccc(-n2ncc3c(N4CCCC4)ncnc32)c(C)c1	x	5%	-12%	-1	3	x
Cc1cc(=O)n2c3c(c4c(cc13)c(CN(C)C)cc(=O)n4C)OC2	u	-10%	-45%	u	u	i
COCc1c(C(=O)NC2CCCC2)cnn1-c1nccc(-c2cc(C)sc2C)n1	x	x	x	x	x	i
C/C(=N\NC(=O)c1ccccc1-n1cccc1)c1ccccn1	x	14µM*	-36%	-92*	u	2.8µM*	TGFb confirm=10µM*;HepG2 tox-2=u;TGFb CCL64 inh=u;COP TGFb inh=21%
COc1ccc(CC2C(=O)NC(C)C(=O)N(C)C3Cc4ccc(cc4)Oc4cc(ccc4O)CC(C(=O)NC(C)C(=O)NC(C)C(=O)N2C)N(C)C3=O)cc1 (stereo not drawn)	0.24µM*	-107%	11%	2	5	0.06µM*	TGFb confirm=0.018µM*;HepG2 tox-2=0.21µM*;TGFb CCL64 inh=0.021µM*;COP TGFb inh=-8%
CCOc1ccc(CCNC(=O)C(CC)n2nc(C)c3c(C)n(-c4ccccc4)nc3c2=O)cc1 (stereo not drawn)	-13%	-7%	-11%	x	x	i
NC(Cc1ccc(C(F)(F)F)cc1)c1csc(Nc2cnccn2)n1 (stereo not drawn)	u	7.1µM*	-68%	u	u	u	TGFb confirm=u;HepG2 tox-2=u;TGFb CCL64 inh=u;COP TGFb inh=62%
CCOc1ccc(CCN2C(=S)N([C@@H](Cc3ccc(O)cc3)CN3CCC[C@@H]3CN3C(=S)NC[C@@H]3CC(C)C)C[C@@H]2Cc2ccccc2)cc1	0%	u	-10%	-19	-12	u	TGFb confirm=u;HepG2 tox-2=-3%;TGFb CCL64 inh=u;COP TGFb inh=15%
CC(=O)Nc1ccc(N(CC(O)Cn2c3ccccc3c3ccccc32)S(=O)(=O)c2ccc(C)cc2)cc1 (stereo not drawn)	u	14µM*	-49%	0	-6	i
Clc1ccccc1Nc1nc(-c2ccncc2)nc2ccccc12	-35%	-10%	-55%	5	-1	i	TGFb confirm=-14%;HepG2 tox-2=23µM*;TGFb CCL64 inh=u;COP TGFb inh=52%
CCN(CC)C(=O)[C@H]1C[C@H](CC(=O)NCc2cccc(C(F)(F)F)c2)C(=O)N2CCc3c([nH]c4ccc(Cl)cc34)[C@]12C	u	10µM*	13µM*	-7	-2	u	TGFb confirm=u;HepG2 tox-2=u;TGFb CCL64 inh=26µM*;COP TGFb inh=45%
O=C(NCCc1cnc[nH]1)Nc1cccc(C(F)(F)F)c1	x	5%	2%	-3	x	i
CC(C)C[C@@H](CN1CCC[C@@H]1CN1C(=S)NC[C@@H]1Cc1ccc(O)cc1)N1C[C@H](Cc2ccccc2)N(CCc2ccccc2)C1=S	u	16µM*	-6%	-12	-11	u	TGFb confirm=u;HepG2 tox-2=-30%;TGFb CCL64 inh=u;COP TGFb inh=26%
Cc1nn(-c2cc(N3CCCCC3)ccc2N)c(=O)c2ccccc12	2%	-23%	0%	-5	-16	i
CO/N=C/C=C1/N(C)c2ccccc2C1(C)C	-7%	-1%	-2%	-4	-8	i
COc1ccc(CN2C[C@H]3CCCN3c3cc(Br)ccc3S2(=O)=O)cc1	-7%	10µM*	-20%	-2	2	u	TGFb confirm=8.2µM*;HepG2 tox-2=-3%;TGFb CCL64 inh=u;COP TGFb inh=-22%
O=C(CCNc1ccc(Br)cc1)c1cccc([N+](=O)[O-])c1	1%	13µM*	13%	u	u	i	TGFb confirm=18µM*;HepG2 tox-2=-15%;TGFb CCL64 inh=-6%;COP TGFb inh=15%
O=C(Nc1cccc([N+](=O)[O-])c1)c1cc2ccccc2cc1O	u	4µM*	-39%	-2	4	u	TGFb confirm=6.5µM*;HepG2 tox-2=4.1µM*;TGFb CCL64 inh=4.6µM*;COP TGFb inh=61%
C1=C(CCNc2ncnc3c2[nH]c2ccccc23)CCCC1	u	3.5µM*	-88%	-8	-2	14µM*	TGFb confirm=u;HepG2 tox-2=21µM*;TGFb CCL64 inh=6.5µM*;COP TGFb inh=25%
SMILES	ATXN2 expr inh	TGFb inhibitor	HepG2 tox-1	Six1-Eya2 blk	CtBP-E1A inh	S2 tox	others
N=c1n(CCN2CCCCC2)c2ccccc2n1CC(=O)c1cccs1	u	u	-50%	0	-3	i	TGFb confirm=41%;HepG2 tox-2=u;TGFb CCL64 inh=23µM*;COP TGFb inh=50%
COc1ccc(-n2c(CNC(=O)c3c(-c4ccccc4)noc3C)nnc2SC)cc1	x	x	x	x	x	i
CC(=O)Nc1ccc2nc3c(=O)n(C)c(=O)n(C)c3nc2c1C	5%	11%	-3%	x	x	i
CCOc1ccc(N(CC(=O)Nc2ccccc2OCC)S(=O)(=O)c2c(C)noc2C)cc1	x	5µM*	-12%	1	x	i	TGFb confirm=6.5µM*;HepG2 tox-2=8%;TGFb CCL64 inh=4.1µM*;COP TGFb inh=-19%
Cc1ccc(C(=O)CSc2cc(C)nc(SCC(=O)c3ccccc3)n2)cc1	-12%	u	-10%	2	11	u	TGFb confirm=u;HepG2 tox-2=-15%;TGFb CCL64 inh=-3%;COP TGFb inh=10%
COc1ccc(-c2nc3cc(C(C)C)ccc3o2)cc1NC(=O)COc1ccc(C)cc1C	36%	-4%	-3%	x	x	i
COc1ccc(Nc2nc(N3CCCC3)nc3ccccc23)c(OC)c1	10µM*	10µM*	-58%	-5	5	20µM*	TGFb confirm=u;HepG2 tox-2=u;TGFb CCL64 inh=u;COP TGFb inh=66%
COc1ccc(OC)c(/C=C2\C=Cc3ccccc32)c1	x	u	-38%	x	x	x
COc1ccc2c(c1OC)C(=O)OC2Nc1nc(-c2ccc(-c3ccccc3)cc2)cs1 (stereo not drawn)	103%	7.1µM*	-12%	-14	-11	i	TGFb confirm=23µM*;HepG2 tox-2=-17%;TGFb CCL64 inh=u;COP TGFb inh=-2%
